# Screening results as filed in PubChem.
# This is a sample that favours compounds with a hit; in the whole collection about 11% have one here.
# NPR1 antag – antagonists of human natriuretic peptide receptor Npr1; P16066; HEK293 hNpr1 GloSensor cGMP, ANP-stimulated luminescence; Potency, µM (titrated, usually from 46.3 µM), for inactives: at the top dose activity change, negative = inhibition, hits mostly inhibitors; 76,000 tested, 1.6% active; AID 1347048; calls by dose curve; also: nearly all actives have a fitted effect of over 60% in size
# Target sequence (P16066 whole entry, looked up): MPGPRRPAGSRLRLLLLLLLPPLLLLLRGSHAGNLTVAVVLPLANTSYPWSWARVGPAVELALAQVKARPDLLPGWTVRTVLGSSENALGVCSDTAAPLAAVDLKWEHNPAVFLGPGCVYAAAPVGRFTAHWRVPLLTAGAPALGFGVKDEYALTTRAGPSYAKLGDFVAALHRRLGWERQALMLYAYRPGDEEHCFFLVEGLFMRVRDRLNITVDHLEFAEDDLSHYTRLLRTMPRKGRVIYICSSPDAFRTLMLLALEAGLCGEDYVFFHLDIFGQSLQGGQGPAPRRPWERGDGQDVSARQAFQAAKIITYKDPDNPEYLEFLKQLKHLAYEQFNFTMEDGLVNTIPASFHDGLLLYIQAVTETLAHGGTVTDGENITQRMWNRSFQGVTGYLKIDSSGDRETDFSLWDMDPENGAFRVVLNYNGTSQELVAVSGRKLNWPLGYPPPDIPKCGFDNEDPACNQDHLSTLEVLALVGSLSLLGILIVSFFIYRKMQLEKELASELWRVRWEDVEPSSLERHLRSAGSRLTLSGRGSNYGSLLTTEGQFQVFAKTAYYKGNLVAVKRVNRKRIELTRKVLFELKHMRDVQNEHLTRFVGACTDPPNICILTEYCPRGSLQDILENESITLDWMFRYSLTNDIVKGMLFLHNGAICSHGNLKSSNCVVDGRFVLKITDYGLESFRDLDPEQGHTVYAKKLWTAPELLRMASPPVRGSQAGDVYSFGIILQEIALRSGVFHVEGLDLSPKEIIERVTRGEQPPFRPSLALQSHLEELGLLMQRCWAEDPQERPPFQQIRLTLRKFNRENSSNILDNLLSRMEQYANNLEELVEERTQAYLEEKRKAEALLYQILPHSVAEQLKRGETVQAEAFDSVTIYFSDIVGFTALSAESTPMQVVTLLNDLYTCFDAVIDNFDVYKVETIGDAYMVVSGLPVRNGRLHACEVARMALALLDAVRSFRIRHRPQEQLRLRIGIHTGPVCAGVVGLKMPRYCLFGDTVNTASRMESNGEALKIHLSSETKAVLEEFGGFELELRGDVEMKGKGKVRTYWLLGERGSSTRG
#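 Compound pre-incubated 30 min at room temperature on GloSensor-loaded HEK293 cells stably carrying hNpr1 and the pGS-40F cGMP biosensor. Stimulation uses hNppA at 0.1 nM final; luminescence is taken at baseline and 20 min post-agonist.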
# HEK293 tox – kills HEK 293 cells | HEK 293 viability, ATP luminescence (CellTiter-Glo), 48-72 h | Potency, µM (titrated, usually from 115 µM), for the others: at the top dose activity change, negative = cytotoxicity, most hits filed as inhibitors | 94,000 tested, 6.6% active; also: nearly all actives have a fitted effect of over 60% in size
#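 Read-out: CellTiter-Glo ATP luminescence. Cells: HEK 293, 250 cells/well. Exposure: 48 or 72 hr, 37 degree Celsius.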
# Luciferase inh – Photinus pyralis luciferase inhibition; P08659; purified P. pyralis luciferase, luminescence, biochemical; Potency, µM (titrated, usually from 115 µM), hits mostly inhibitors; 76,000 tested, 2.5% active; also: nearly all actives have a fitted effect of over 65% in size
#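 Purified P. pyralis luciferase (10nM final) in 50mM Tris acetate pH 7.5, 10mM Mg acetate, 0.01% Tween-20, 0.05% BSA with 10uM D-luciferin and 10uM ATP. Compounds titrated qHTS. Luminescence imaged on CCD.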
# 3T3 cytotox – cytotoxic compounds in NIH 3T3 cells; NIH 3T3 viability, CellTiter-Glo ATP luminescence, 48-72 h; Potency, µM (series often up to 96.7 µM), without a hit: at the top dose activity change, negative = cytotoxicity, usual class: inhibitors; 94,000 tested, 4.3% active; AID 1345082; also: nearly all actives have a fitted effect of over 55% in size
#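 Cytotoxicity was measured by CellTiter-Glo ATP luminescence after 48 or 72 h compound exposure at 37 °C. Mouse NIH 3T3 fibroblasts were seeded at 400 cells/well and dosed by 23 nL pin transfer.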
# * hit, by the source's call; i = inactive; ? = inconclusive; . = not tested or not shown; ! = not confirmed by another sample; [ ] = remark or other dose. Unless noted, calls follow the shape of the dose curve; as a rule, active = well fitted curve in the direction sought with a large enough effect; inconclusive = small, poorly fitted or top-dose-only effect, or another doubt; inactive = no such curve, though single readings can be large; an effect the other way counts as inactive or inconclusive. % is scaled to controls: 0 for no effect and ±100 for the full control effect; potency is read from the fitted curve at half-maximal effect.
SMILES,NPR1 antag,HEK293 tox,Luciferase inh,3T3 cytotox
CCCN(C)C(=O)Cc1ccc(N(Cc2ccc(F)cc2)C(=O)c2ccco2)cc1,-12%,?,i,?
COc1ccc(CN2C(=O)[C@@H]3C[C@@H](CN3C3COC3)Oc3ccccc32)cc1,-5%[70.6 µM],?,i,-23%[174 µM]
CC1=C[C@@H](CNC(=O)C2CCCCC2)[C@H](C(C)C)C[C@H]1Cc1nc2ccc(C)cc2[nH]1,-20%[70.6 µM],?,i,?
O=C(Cc1ccc(Cl)cc1)N1CCC2(CC1)NC(=O)N(c1ccccc1Cl)N2,-1%,89µM*,i,40µM*
Cc1ccccc1OCc1nc(C2CN(C(=O)Cc3c[nH]c4ccccc34)C2)no1,?,?,i,?
COc1ccc(C2(C(=O)N3CCCN(S(=O)(=O)c4ccccc4)CCC(=O)NCC3)CC2)cc1,-13%,-3%,i,?
CCC(=O)NC[C@H]1Cn2cc(-c3ccc(OC)cc3)nc2CO1,-1%[70.6 µM],2%[172 µM],63µM*,4%[138 µM]
Cc1ccc([S+](=O)([O-])NC2CCN(Cc3ccc(-c4ccsc4)cc3)C2)cc1 (centres undefined),.,45µM*,.,?
COc1cc(C)c2c(c1C)C[C@H](C(C)C(=O)NCc1cccs1)CC2 (some centres undefined),-9%[70.6 µM],?,i,35µM*
OCc1ccc(CN2C[C@H](O)C[C@H]2c2nc(-c3ccc(OC(F)(F)F)cc3)no2)o1,-12%[70.6 µM],?,45µM*,?
COC1CN(c2cccc(F)c2)C12CCN(C(=O)C1CCCCC1)CC2 (centres undefined),-2%,28µM*,i,-22%
COc1ccc(-c2noc([C@@H]3C[C@@H](O)CN3C3CCCCC3)n2)cc1,5%[70.6 µM],?,71µM*,?
CC(=O)NC[C@H]1CCN(S(=O)(=O)c2ccc3c(c2)CCC3)C[C@H]1N(C)C,6%,-30%,i,-13%
Cc1cc(=O)n(CC(=O)Nc2ccc(C(C)C)cc2)c(N2CCc3ccccc3C2)n1,-13%,?,i,25µM*
COc1ccc(C(=O)NCCn2ccn3nc(-c4cc(C)ccc4C)cc3c2=O)c(OC)c1,-22%,40µM*,i,?
Fc1ccc(-c2cnc([C@@H]3COCCN3Cc3cnc4ccccc4c3)[nH]2)cc1,-29%[70.6 µM],89µM*,i,?
COc1ccccc1-c1cc(C(=O)NCc2c(C)cc(C)[nH]c2=O)c2c(c1)N(C)CCO2,-11%[70.6 µM],89µM*,i,?
FC(F)(F)c1cccc(-c2noc(-c3ccc(NCCN4CCOCC4)nc3)n2)c1,11µM*,11µM*,?,?
Cc1cc(NC(=O)c2ccc3c(c2)N(C)C2CCCCN2C3=O)ccc1Cl (centres undefined),-1%,?,25µM*,-24%
O=C(Cc1ccc(F)cc1)NCCNC(=O)c1cccc(-c2ccc(C(F)(F)F)cc2)c1,.,28µM*,.,-27%
O=C(NC1CC1)c1cc(-c2cccc(C(F)(F)F)c2)c2cccn2n1,.,35µM*,.,?
Fc1cc(Nc2ncc(-c3cccnc3)c3c2OCC3)cc(N2CCOCC2)c1,-3%[70.6 µM],?,?,?
O=c1n(CCCN2CCN([S+](=O)([O-])c3ccccc3)CC2)nc2n1CCCC2,.,i,.,-3%
CCN1c2cc(C(=O)NCc3cc(F)ccc3F)ccc2C(=O)N2CCCCC21 (centres undefined),5%,?,i,?
CCc1nc2c(c(-c3ccc(O)cc3)n1)CN(C(=O)C1CC1)CC2,.,?,.,-18%[138 µM]
SMILES,NPR1 antag,HEK293 tox,Luciferase inh,3T3 cytotox
O[C@H]1CCCC[C@@H]1NC1CCN(c2nc3ccc(Cl)cc3s2)CC1,?,22µM*,?,10µM*
COc1ccc2c(c1)C=C(CN1CCC(CO)(Cc3ccccc3Cl)CC1)CO2,?,18µM*,i,?
O=C(NC1CCCCC1)N1Cc2[nH]cnc2C[C@H]1c1nc(-c2ccc3c(c2)OCO3)no1,-10%,-25%,i,?
CN1Cc2cccn2CC1CNC(=O)NC1CCCCC1 (centres undefined),1%,2%,i,-17%
O=C(Nc1cccc(-c2ccc(F)cc2)c1)C1CCCN(C(=O)c2cccnc2)C1 (centres undefined),-15%,?,i,?
O=C1NC(=NC2CCCC2)C2(CCN(Cc3ccncc3)C2)N1c1cccnc1 (centres undefined),.,-14%,.,?
CCOc1ccc(CC(=O)N2CCN(c3cc(-c4ccc(OC)cc4)[nH]n3)CC2)cc1,-23%,?,i,?
O=C1N[C@@H]2CCN(C(=O)c3ccc(-c4ccccc4)cc3)[C@@H]2C(=O)N1Cc1ccccc1,-3%[70.6 µM],?,?,112µM*
COCCN1CC(CO)C2(CCN(Cc3cccs3)CC2)C1 (centres undefined),9%,?,i,-8%
Cn1c(C(=O)N2CCn3nc(Cc4ccccc4)cc3C2)cc2ccccc21,-22%,?,i,?
CC(C)(C)OCC(O)CN1CCC(=O)N(CC2CC2)Cc2cc(F)ccc21 (centres undefined),.,?,.,-28%
Cc1cc(C(F)(F)F)nc(CCNC(=O)c2ccc3ncccc3c2)n1,0%,-3%,i,-22%
Cc1ccccc1C(=O)N1CCCN(CCn2nc3n(c2=O)CCCC3)CC1,.,-3%,.,-17%
COc1ccccc1NC(=O)Nc1cccc(-c2nnc3n2CCCC3)c1,0%,?,?,?
CN1CCC(N[C@H]2C[C@@H](Cc3cc(-c4ccc(F)cc4)on3)C2(C)C)CC1,?,8.9µM*,63µM*,7.1µM*
COc1ccccc1CN(C)C(=O)CC1C(=O)NCCN1CC1CCCCC1 (centres undefined),2%,?,i,2%
CN(C)c1cccc(-c2cnc(NC(=O)c3ccncc3)c3c2CCO3)c1,-3%[70.6 µM],?,i,-25%[138 µM]
O=C1C(N2CCN(S(=O)(=O)Cc3ccccc3F)CC2)CCN1Cc1ccccn1 (centres undefined),-7%,-12%,i,-16%
CC(C)NC(=O)N[C@H]1CCN2C(=O)c3cc(-c4ccccc4F)ccc3NC(=O)[C@@H]2C1,1%[70.6 µM],?,i,-26%[174 µM]
Cn1cc(-c2ccccc2Oc2ccccc2)c2nc(CN3CCOCC3)cn2c1=O,1%[70.6 µM],-7%[172 µM],i,89µM*
CNC(=O)c1cccc(-c2cnc3[nH]cc(CC(=O)NCC(C)C)c3c2)c1,1%[70.6 µM],?,i,35µM*
CN(Cc1ccccc1)Cc1nc2c(n1Cc1ccccc1)C(=O)N(Cc1ccccc1F)CCN2,0%,40µM*,i,?
COC(=O)CNC(=O)c1ccc2nnc(-c3ccc(C(F)(F)F)cc3)n2c1,.,-10%,.,-19%
CCOc1ccc(C(=O)NC2CCN(c3cc(-c4ccc(F)cc4)[nH]n3)CC2)cc1OCC,3%,40µM*,i,?
COCCN(C)C(=O)c1cn2cc(-c3cccc(Cl)c3)n(CC3CC3)c(=O)c2n1,0%,-20%,i,?
O=C(NCC1CC1)c1ccc2nc(-c3ccccn3)oc2c1,.,112µM*,.,?
CCCCn1c(=O)c(C(=O)NCCc2ccccc2)nc2cccnc21,.,45µM*,.,?
